Read-out in assay [1]: Vascular cell adhesion molecule 1 (VCAM1), VCAM1 (gene 7412)
The assay can be described thus: BSK_4H_VCAM1: BioMAP Diversity Plus: 4H Assay for Vascular cell adhesion molecule 1 (VCAM1) Biomarker Activity (AID 2283033).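 For outcome: cell-surface VCAM-1 protein measured by ELISA.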 The conditions noted are these: primary human endothelial cells (HUVEC); actives raise or lower the signal. In outline:
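HUVEC, 24 h post-dose; VCAM-1 by ELISA. Bidirectional curve fit vs DMSO baseline. Parallel SRB total-protein stain (0.1% SRB after 10% TCA fixation, 560 nm) for cytotoxicity.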

Read-out in assay [2]: Interferon-gamma inducible Protein 10 (IP10), CXCL10 (gene 3627)
Briefly: BSK_BE3C_IP10: BioMAP Diversity Plus: BE3C Assay for Interferon-gamma inducible Protein 10 (IP10) Biomarker Activity (AID 2283034). The note with it: primary human bronchial epithelial cells; actives raise or lower the signal. An outline of the steps: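 ELISA readout of IP-10 in BE3C system: primary human bronchial epithelial cells, 24 h post-dosing; bidirectional curve fit vs DMSO baseline.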

Read-out in assay [3]: Monokine induced gamma interferon (MIG), CXCL9 (gene 4283)
Briefly: BSK_BE3C_MIG: BioMAP Diversity Plus: BE3C Assay for Monokine induced gamma interferon (MIG) Biomarker Activity (AID 2283035).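 For outcome: MIG protein measured by ELISA in BE3C cultures after 24 h of dosing.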 The note with it: primary human bronchial epithelial cells; actives raise or lower the signal. An outline of the steps:
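Dose cells (human primary bronchial epithelial), incubate 24 h, quantify MIG by ELISA, then fit concentration–response in both directions relative to DMSO control.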

Read-out in assay [4]: Transforming growth factor beta 1 (TGFb1), TGFB1 (gene 7040)
Briefly: BSK_BE3C_TGFb1: BioMAP Diversity Plus: BE3C Assay for Transforming growth factor beta 1 (TGFb1) Biomarker Activity (AID 2283036;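 for outcome: TGF-b1 protein level measured by ELISA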). The conditions noted are these: primary human bronchial epithelial cells; actives raise or lower the signal. In outline: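 Read-out: ELISA for TGF-b1 in primary human bronchial epithelial cultures, 24 h post-dose. Bidirectional curve fitting vs DMSO control; gain or loss of signal both scored.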

Read-out in assay [5]: Plasminogen activator inhibitor-1 (PAI1), SERPINE1 (gene 5054)
The assay can be described thus: BSK_BE3C_PAI1: BioMAP Diversity Plus: BE3C Assay for Plasminogen activator inhibitor-1 (PAI1) Biomarker Activity (AID 2283037). The note with it: primary human bronchial epithelial cells; actives raise or lower the signal. An outline of the steps:
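ELISA read-out of PAI-1 from human bronchial epithelial primary cells, 24 h post-dosing; bidirectional curve fit vs DMSO baseline, gain or loss of signal scored.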

Read-out in assay [6]: urokinase plasminogen activator (uPA), PLAU (gene 5328)
The assay can be described thus: BSK_BE3C_uPA: BioMAP Diversity Plus: BE3C Assay for urokinase plasminogen activator (uPA) Biomarker Activity (AID 2283038).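 Note: uPA protein level quantified by ELISA in cell cultures; uPA read one day after compound addition.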 The note with it: primary human bronchial epithelial cells; actives raise or lower the signal. An outline of the steps: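 Using confluent primary human lung bronchial epithelial cultures, we dosed chemicals, waited 24 h, then ran a uPA ELISA, fitting bidirectionally against DMSO.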

Read-out in assay [7]: Urokinase-type plasminogen activator receptor (uPAR), PLAUR (gene 5329)
Briefly: BSK_BE3C_uPAR: BioMAP Diversity Plus: BE3C Assay for Urokinase-type plasminogen activator receptor (uPAR) Biomarker Activity (AID 2283039).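 Note: uPAR protein level measured by ELISA on the cells; cells exposed to compound for one day before measurement.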 The note with it: primary human bronchial epithelial cells; actives raise or lower the signal. In outline: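 ELISA readout of uPAR on human lung primary bronchial epithelial cells, 24 h post-dosing. Bidirectional curve fit relative to DMSO vehicle baseline; gain or loss of signal both scored.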

Read-out in assay [8]: Interleukin-6 (IL6), IL6 (gene 3569)
The assay can be described thus: BSK_CASM3C_IL6: BioMAP Diversity Plus: CASM3C Assay for Interleukin-6 (IL6) Biomarker Activity for (AID 2283040). The note with it: primary human coronary artery smooth muscle cells; actives raise or lower the signal.

Read-out in assay [9]: Tissue plasminogen activator (tPA), PLAT (gene 5327)
Briefly: BSK_BE3C_tPA: BioMAP Diversity Plus: BE3C Assay for Tissue plasminogen activator (tPA) Biomarker Activity (AID 2283041).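 For outcome: tPA level quantified by ELISA one day after compound addition.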 The note with it: primary human bronchial epithelial cells; actives raise or lower the signal. An outline of the steps: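 ELISA read-out of tPA on human primary bronchial epithelial cells, 24 h post-dosing; bidirectional fit vs DMSO negative control/baseline.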

Read-out in assay [10]: Interleukin-8 (IL8), CXCL8 (gene 3576)
The assay can be described thus: BSK_CASM3C_IL8: BioMAP Diversity Plus: CASM3C Assay for Interleukin-8 (IL8) Biomarker Activity (AID 2283042).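 Note: IL-8 protein level quantified by ELISA.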 The conditions noted are these: primary human coronary artery smooth muscle cells; actives raise or lower the signal.

Read-out in assay [11]: Human Leukocyte Antigen - DR isotype (HLADR), HLA-DRA (gene 3122)
The assay can be described thus: BSK_CASM3C_HLADR: BioMAP Diversity Plus: CASM3C Assay for Human Leukocyte Antigen - DR isotype (HLADR) Biomarker Activity (AID 2283043).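 Note: cell-surface HLA-DR protein level quantified by ELISA.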 The note with it: primary human coronary artery smooth muscle cells; actives raise or lower the signal.

Read-out in assay [12]: Macrophage colony-stimulating factor (MCSF), CSF1 (gene 1435)
Briefly: BSK_CASM3C_MCSF: BioMAP Diversity Plus: CASM3C Assay for Macrophage colony-stimulating factor (MCSF) Biomarker Activity (AID 2283044).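 Note: M-CSF protein amount quantified by ELISA after 24 h exposure.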 The conditions noted are these: primary human coronary artery smooth muscle cells; actives raise or lower the signal.

Read-out in assay [13]: Low-density lipoprotein receptor (LDLR), LDLR (gene 3949)
Briefly: BSK_CASM3C_LDLR: BioMAP Diversity Plus: CASM3C Assay for Low-density lipoprotein receptor (LDLR) Biomarker Activity (AID 2283045).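 Note: LDLR protein level on the cell surface quantified by ELISA.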 The conditions noted are these: primary human coronary artery smooth muscle cells; actives raise or lower the signal.

Read-out in assay [14]: Monocyte Chemoattractant Protein-1 (MCP1), CCL2 (gene 6347)
Briefly: BSK_CASM3C_MCP1: BioMAP Diversity Plus: CASM3C Assay for Monocyte Chemoattractant Protein-1 (MCP1) Biomarker Activity (AID 2283046).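 Note: MCP-1 level quantified by ELISA 24 h after dosing.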 The conditions noted are these: primary human coronary artery smooth muscle cells; actives raise or lower the signal.

Assay [15] in a line: BSK_CASM3C_Proliferation: Cell Proliferation Assessment in the BioMAP Diversity Plus: CASM3C Assay (AID 2283047).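 Note: sulforhodamine B total protein stain as relative cell number at 560 nm; sub-confluent cells exposed 48 h before staining; fitted both ways against DMSO so gain or loss of cell number.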 The note with it: primary human coronary artery smooth muscle cells.
Read-out in assay [16]: Monokine induced gamma interferon (MIG), CXCL9 (gene 4283)
The assay can be described thus: BSK_CASM3C_MIG: BioMAP Diversity Plus: CASM3C Assay for Monokine induced gamma interferon (MIG) Biomarker Activity (AID 2283048).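 Note: MIG protein level measured by ELISA.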 The note with it: primary human coronary artery smooth muscle cells; actives raise or lower the signal.

Read-out in assay [17]: serum amyloid A (SAA), SAA1 (gene 6288)
Briefly: BSK_CASM3C_SAA: BioMAP Diversity Plus: CASM3C Assay for serum amyloid A (SAA) Biomarker Activity (AID 2283049).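 Note: SAA protein level quantified by ELISA.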 The conditions noted are these: primary human coronary artery smooth muscle cells; actives raise or lower the signal.

Assay [18] is described as follows: BSK_CASM3C_SRB: Viability Assessment in the BioMAP Diversity Plus: CASM3C Assay (AID 2283050).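 Note: total protein by SRB staining as cytotoxicity measure in parallel cultures; cells exposed to compound for 24 h.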 The conditions noted are these: primary human coronary artery smooth muscle cells.
Read-out in assay [19]: Thrombomodulin, THBD (gene 7056)
Briefly: BSK_CASM3C_Thrombomodulin: BioMAP Diversity Plus: CASM3C Assay for Thrombomodulin Biomarker Activity (AID 2283051).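 Note: thrombomodulin protein level measured by ELISA 24 h after dosing.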 The conditions noted are these: primary human coronary artery smooth muscle cells; actives raise or lower the signal.

Read-out in assay [20]: Tissue Factor, F3 (gene 2152)
Briefly: BSK_CASM3C_TissueFactor: BioMAP Diversity Plus: CASM3C Assay for Tissue Factor Biomarker Activity (AID 2283052).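 Note: cell surface tissue factor protein level read by ELISA.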 The note with it: primary human coronary artery smooth muscle cells; actives raise or lower the signal.

The source holds several records for some structures; these can differ, active in one and inactive in another. Calls of active or inactive are those of the source. Rule for the calls: active = hit-call score of the fitted dose curve at least 0.9, where 1 is the maximum; inactive = score below 0.9.

In general, AC50 refers to the midpoint of the concentration-response curve, whichever way the signal moves. In the case of `Cc1[nH]nc2c1N=C(c1ccccc1Cl)c1cc([N+](=O)[O-])ccc1N2`, the AC50 in assay [1] is 2.56 µM (active); in [2], 12.2 µM (active); in assay [3], 19.3 µM (active); in assay [4], 21.6 µM (active); in assay [5], 1.62 µM (active); in [9], 20 µM (active). Further, the concentration at half-maximal activity (AC50) in [11] is 8.7 µM (active); in [12], 0.581 µM (active); in [15], 0.807 µM (active); in assay [16], 7.47 µM (active); in assay [17] it was 0.641 µM (active). The outcome in [6], in assay [7], in [8], in assay [10], in assay [13] and in [14] was inactive. The outcome in assay [18], in [19] and in [20] was inactive.

As to `O=C(c1ccccc1)c1ccccc1`, the outcome in assay [1], in [2], in assay [3], in assay [4], in assay [5] and in [6] was inactive. Moreover, the outcome in assay [7], in assay [8], in [9], in assay [10], in assay [11] and in assay [12] was inactive. Also, the result in [13], in [14], in [15], in assay [16], in [17] and in [18] was inactive. The outcome in assay [19] and in assay [20] was inactive.

As for `Cc1cccc2c1ccc1ccccc12`, the result in [1], in assay [2], in [3], in [4], in assay [5] and in assay [6] was inactive. In addition, the result in [7], in assay [8], in [9], in assay [10], in assay [11] and in assay [12] was inactive. Besides, the outcome in assay [13], in assay [14], in assay [15], in [16], in assay [17] and in assay [18] was inactive. The result in assay [19] and in assay [20] was inactive.

On to `Oc1cc2ccccc2cc1O`, for which the result in [1], in assay [2], in [3], in [4], in assay [5] and in [6] was inactive. The outcome in assay [7], in assay [8], in [9], in [10], in assay [11] and in [12] was inactive. The outcome in assay [13], in [14], in assay [15], in [16], in [17] and in [18] was inactive. Also, the result in assay [19] and in assay [20] was inactive.

As for `CCC(C)c1ccccc1O` (stereo not given), the outcome in [1], in assay [2], in assay [3], in assay [4], in assay [5] and in [6] was inactive. Besides, the outcome in assay [7], in [8], in [9], in assay [10], in [11] and in assay [12] was inactive. Also, the outcome in assay [13], in assay [14], in assay [15], in [16], in assay [17] and in assay [18] was inactive. Moreover, the outcome in assay [19] and in assay [20] was inactive.

Regarding `OCC(F)(F)C(F)(F)C(F)(F)C(F)(F)C(F)(F)C(F)(F)C(F)(F)C(F)(F)C(F)(F)C(F)(F)C(F)(F)F`, the result in assay [1], in [2], in assay [3], in [5], in assay [6] and in assay [7] was inactive. Moreover, the outcome in [8], in assay [9], in [10], in assay [11], in assay [12] and in [13] was inactive. Further, the outcome in assay [14], in assay [15], in assay [16], in [17], in assay [18] and in assay [19] was inactive. In addition, the result in [20] was inactive. For the same compound, the half-maximal activity concentration (AC50) in assay [2] is 0.218 µM (active).

For the origin of these results see PubChem BioAssay (EPA / NIEHS).
